# Screening data (PubChem)
# A selection: hits, their analogues and other compounds. The true share with any hit is near 1.4%.
# A3A deaminase – APOBEC3A ssDNA deaminase inhibitors, primary screen, selectivity assay for APOBEC3G inhibitor project, biochemical, FAM/TAMRA oligo cleavage fluorescence | DNA dC->dU-editing enzyme APOBEC-3A (Homo sapiens), P31941 | inhibition, % at 20 µM | hit rate 0.41% among 330,000 | recombinant A3A, FAM/TAMRA ssDNA deamination fluorescence;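 active means at least 40% inhibition at 20 µM here, with at most 30% in a related deaminase screen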;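 further: plate controls were A3A with DMSO for no effect and wells lacking A3A enzyme for full effect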
# Target sequence (P31941 whole entry, looked up): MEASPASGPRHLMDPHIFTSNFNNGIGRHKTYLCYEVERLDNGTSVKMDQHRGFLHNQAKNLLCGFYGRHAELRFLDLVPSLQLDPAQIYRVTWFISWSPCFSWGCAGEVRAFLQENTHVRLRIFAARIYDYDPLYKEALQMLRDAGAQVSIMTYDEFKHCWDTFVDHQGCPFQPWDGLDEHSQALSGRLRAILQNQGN
# GRK2 inh – compounds blocking aptamer binding on GRK2 – biochemical, human GRK2, bead flow cytometry, HTS, primary screen; hit rate 0.59% among 330,000; inhibition of aptamer binding, % at 10 µM; Beta-adrenergic receptor kinase 1 (Homo sapiens), P25098; FAM-aptamer displacement from GRK2;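 active means inhibition of aptamer binding above 40%, roughly 3 SD of noise, on plates passing a quality check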;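 further: median bead fluorescence of bound FAM aptamer so fluorescent compounds give negative values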
# APOBEC3G inh – APOBEC3G DNA deaminase inhibitors, primary screen, biochemical, fluorescence, single-stranded DNA substrate, uHTS; inhibition, % at 20 µM; AID 493012, 2011; hit rate 0.28% among 330,000; recombinant A3G, ssDNA deamination FAM/TAMRA fluorescence; DNA dC->dU-editing enzyme APOBEC-3G (Homo sapiens), Q9HC16;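 active means inhibition of at least 40% at 20 µM, with no more than 30% in the related APOBEC3A deaminase screen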;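 further: plate controls were DMSO wells with A3G for no effect and wells lacking A3G enzyme for full effect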
# Target sequence (Q9HC16 whole entry, looked up): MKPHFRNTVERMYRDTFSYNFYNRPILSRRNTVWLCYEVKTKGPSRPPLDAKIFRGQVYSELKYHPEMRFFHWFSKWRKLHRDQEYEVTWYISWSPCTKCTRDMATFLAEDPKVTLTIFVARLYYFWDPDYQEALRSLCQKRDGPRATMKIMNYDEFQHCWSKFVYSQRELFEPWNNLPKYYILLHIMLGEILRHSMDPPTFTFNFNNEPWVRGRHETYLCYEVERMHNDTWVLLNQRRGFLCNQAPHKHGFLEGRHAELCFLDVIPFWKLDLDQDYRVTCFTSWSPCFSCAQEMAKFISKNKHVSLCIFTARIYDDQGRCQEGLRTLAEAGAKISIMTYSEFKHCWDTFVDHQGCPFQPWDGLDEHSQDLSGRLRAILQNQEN
# VLA-4 inh – inhibition in human VLA-4 binding assay, primary screen, VLA-4 allosteric modulator project, MLPCN library, flow cytometry, VLA-4 expressing cells; AID 2557, 2010; Integrin alpha-4 (Homo sapiens), P13612; ligand binding flow cytometry; inhibition, % (about 7 µM as worked out from the volumes in the protocol); hit rate 0.2% among 330,000; in the data active means inhibition above about 50%
# VLA-4 allo CP – retest of VLA-4 allosteric modulators, confirmation, cell-based, cherry-picked plates, U937, HUTS-21 LIBS antibody | inhibition, % at 6.7 µM | hit rate 2% among 1,300 | AID 2813, 2010 | shares compounds with VLA-4 inh | U937 cells, HUTS-21 LIBS mAb binding, flow cytometry; LDV ligand present at threefold Kd; in the data active means inhibition above about 40%;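 further: 0% = ligand without compound and 100% = no ligand background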
# An asterisk follows results filed as active; / = no result shown.
SMILES,A3A deaminase,GRK2 inh,APOBEC3G inh,VLA-4 inh,VLA-4 allo CP
Cc1ccc(N2C(=O)NC(=O)/C(=C\c3cc(C)n(-c4ccc(C(=O)O)cc4)c3C)C2=O)cc1,7.3,18.0,0.5,-16.0,/
O=C1NC(=O)N(c2ccc3c(c2)OCO3)C(=O)/C1=C/c1ccsc1,-3.4,7.0,-9.5,19.6,/
O=C1NC(=S)N(c2ccc(F)cc2)C(=O)/C1=C/c1ccco1,95.5,99.0*,89.9,0.2,/
Cc1cccc(N2C(=O)NC(=O)/C(=C/c3ccc([N+](=O)[O-])o3)C2=O)c1,/,44.0*,/,7.3,/
CC1(C)C(C(=O)N2CCN(c3ccc(Cl)cc3)CC2)C1(C)C,-0.7,2.0,-7.0,9.0,/
c1ccc2cc(C3N4CCCN34)ccc2c1 (stereo not drawn),1.4,32.0,3.6,-7.1,/
CC1(C)C[C@H]2C=C(C=O)[C@]3(C=O)C[C@]3(C)[C@H]2C1,1.0,9.0,-4.8,65.1*,48.1*
COC(=O)C1CN(C#N)N(c2ccc(Cl)cc2)C12c1ccccc1-c1ccccc12 (stereo not drawn),-1.3,0.0,-3.5,62.0*,52.7*
CN1CCN(Cc2nc3ccccc3c(=O)[nH]2)CC1,0.9,1.0,-0.1,1.4,/
CO[C@H]1C=C2CCN(C)[C@H]2C2c3cc4c(cc3C(=O)O[C@@H]21)OCO4 (stereo partly drawn),2.6,2.0,2.9,26.2,/
Cc1nnc2ccc(-c3cccc(C(F)(F)F)c3)nn12,2.2,2.0,-3.7,63.2*,-4.8
COC(=O)c1ccc(NC(=O)CSc2nc3ccc(N4C(=O)C5C6C=CC(C6)C5C4=O)cc3s2)cc1 (stereo not drawn),-3.3,0.0,-9.2,4.9,/
C=C(C=O)CC1CC(O)[C@]2(C)OC3C[C@@H]4OC5C[C@]6(C)O[C@]7(C)CCC8OC9C[C@]%10(C)OC(/C(C)=C\CO)C(O)CC%10OC9CC(C)C8OC7CC6O[C@]5(C)C/C=C\C4OC3CC2O1 (stereo partly drawn),-3.8,0.0,-4.7,1.7,/
O=S1(=O)N(Cc2ccc(F)cc2)CCCN1Cc1ccccc1Cl,-4.8,4.0,-8.4,7.9,/
O=C1NC(=O)N(c2ccc3c(c2)OCO3)C(=O)/C1=C/c1cccs1,8.2,44.0*,26.0,25.1,/
C[N+]1(C)C2CCC1CC(OC(=O)c1ccco1)C2 (stereo not drawn),70.8,2.0,30.3,-8.9,/
COc1ccc(Nc2ncc(C(=O)N3CCC4(CC3)OCCO4)c3ccccc23)cc1,4.0,0.0,1.7,2.6,/
Cc1ccsc1/C=C1\C(=O)NC(=S)N(C)C1=O,2.6,1.0,8.1,45.6,34.0
COc1ccc(-c2nc3ccccc3c(=O)n2-c2ccc(OC)cc2)cc1,-1.8,0.0,-2.8,-1.2,/
COc1ccc(OC)c(N2C(=O)/C(=C/c3ccco3)C(=O)NC2=S)c1,99.3,100.0*,87.8,-7.7,/
CN1CCN(CCC(=O)OC2CC3CCC(C2)N3C)CC1 (stereo not drawn),1.2,0.0,0.7,12.0,/
CCOC(=O)c1c(/N=C/c2c(O)n(-c3ccc(F)cc3)c(=S)[nH]c2=O)sc2c1CCCC2,-2.4,8.0,0.3,5.2,/
O=c1cc(CN2CCNCC2)nc2sccn12,-3.6,4.0,-10.8,10.0,/
Nc1nnc(CCN2CCCCC2)s1,-3.2,0.0,-4.7,-0.6,/
CN1C2CCC1CC(OC(=O)c1cc(Cl)cc(Cl)c1)C2 (stereo not drawn),3.5,0.0,2.1,92.7*,-1.4
SMILES,A3A deaminase,GRK2 inh,APOBEC3G inh,VLA-4 inh,VLA-4 allo CP
COC(=O)CC1=C(C(=O)OC)C2(C(=O)Nc3c(C)cccc32)C(C#N)=C(N)O1 (stereo not drawn),-1.1,3.0,-4.6,107.4*,-5.8
COC(=O)C(O)(c1ccc(N=Cc2ccccc2O)c(C)c1)C(F)(F)F (stereo not drawn),-4.2,0.0,-6.8,-1.9,/
CCn1nc(-c2ccccc2)nc2c(=O)n(C)c(=O)nc1-2,-3.7,54.0*,-6.9,-2.6,/
CC(=O)Nc1ccccc1C(=O)OCc1cccc(F)c1,-2.3,0.0,-2.8,56.2*,/
Cc1cc(/C=C2\C(=O)NC(=O)N(Cc3ccccc3)C2=O)c(C)n1-c1ccc(Cl)c(C(=O)O)c1,95.7,100.0*,84.8,16.9,/
CCC(CO)(C(=O)OC1CC2CCC(C1)N2C)c1ccccc1 (stereo not drawn),-0.1,2.0,-8.3,-1.6,/
CCc1ccc(N2C(=O)NC(=O)/C(=C\c3cccn3CCOc3ccc(C(C)C)cc3)C2=O)cc1,3.8,0.0,0.4,8.1,/
COc1ccc(/C=C2/C(=O)NC(=O)N(Cc3ccco3)C2=O)cc1,92.9,82.0*,88.5,4.6,/
C[C@]12CC[C@H](O)C[C@H]1CC[C@@H]1[C@@H]2C[C@@H](O)[C@]2(C)[C@@H](C3=CC(=O)OC3)CC[C@]12O,0.0,0.0,-2.9,51.2*,-2.1
Cc1ccc(N2C(=O)NC(=O)C(CCc3ccccn3)(Cc3ccc(F)cc3)C2=O)cc1 (stereo not drawn),-1.0,0.0,-8.6,20.9,/
O=c1[nH]c(=O)n(Cc2ccc(F)cc2)c(O)c1C=NCc1cccnc1,-3.6,2.0,-8.9,3.6,/
CN1/C(=C\C=C\C2=[N+](C)c3ccc4ccccc4c3C2(C)C)C(C)(C)c2ccccc21,31.7,84.0*,24.7,/,/
C[C@]12CC[C@@H]3c4ccc(O)c(O)c4CC[C@H]3[C@@H]1CC[C@@H]2O,-0.9,11.0,63.9*,10.0,/
C[C@]12CC[C@H]3[C@@H](CCC4=CC(=O)CC[C@@H]43)[C@@H]1CC[C@@H]2O,-0.7,1.0,-0.6,-5.9,/
CCc1nc2ccccc2c(=O)n1-c1ccccc1[N+](=O)[O-],-3.7,2.0,-7.6,7.2,/
O=C(C(=C1N(Cc2ccc(Cl)nc2)CCN1Cc1ccc(Cl)nc1)[N+](=O)[O-])C(Cl)Cl,0.9,44.0*,0.7,2.8,/
COc1ccc(Cc2nccc3cc(OC)c(OC)cc23)cc1OC,0.0,0.0,-7.1,14.9,/
COc1cccc(-c2sc3ccccc3c2-c2ccc(OCCN3CCOCC3)cc2)c1,-2.7,0.0,-5.8,17.1,-1.4
COc1ccc(CC2C(=O)N(c3ccccc3)C(=O)N(c3ccccc3)C2=O)c(OC)c1,-7.9,4.0,-5.4,-7.5,/
